{"source": "PubChem BioAssay AID493044", "about": "(Johns Hopkins Ion Channel Center, 2011)", "note": "Entries with a potency or affinity are not part of this list. Calls of active or inactive are those of the source.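 The calls were made as follows: active = potentiation or inhibition of the KCNQ1 potassium channel at some dose, with a concentration-response curve obtained; inactive = no effect at any dose, or no curve obtained.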", "data": [{"biological_target": "Potassium voltage-gated channel subfamily KQT member 1 (Homo sapiens) (UniProt P51787)", "sequence (P51787 whole entry, looked up)": "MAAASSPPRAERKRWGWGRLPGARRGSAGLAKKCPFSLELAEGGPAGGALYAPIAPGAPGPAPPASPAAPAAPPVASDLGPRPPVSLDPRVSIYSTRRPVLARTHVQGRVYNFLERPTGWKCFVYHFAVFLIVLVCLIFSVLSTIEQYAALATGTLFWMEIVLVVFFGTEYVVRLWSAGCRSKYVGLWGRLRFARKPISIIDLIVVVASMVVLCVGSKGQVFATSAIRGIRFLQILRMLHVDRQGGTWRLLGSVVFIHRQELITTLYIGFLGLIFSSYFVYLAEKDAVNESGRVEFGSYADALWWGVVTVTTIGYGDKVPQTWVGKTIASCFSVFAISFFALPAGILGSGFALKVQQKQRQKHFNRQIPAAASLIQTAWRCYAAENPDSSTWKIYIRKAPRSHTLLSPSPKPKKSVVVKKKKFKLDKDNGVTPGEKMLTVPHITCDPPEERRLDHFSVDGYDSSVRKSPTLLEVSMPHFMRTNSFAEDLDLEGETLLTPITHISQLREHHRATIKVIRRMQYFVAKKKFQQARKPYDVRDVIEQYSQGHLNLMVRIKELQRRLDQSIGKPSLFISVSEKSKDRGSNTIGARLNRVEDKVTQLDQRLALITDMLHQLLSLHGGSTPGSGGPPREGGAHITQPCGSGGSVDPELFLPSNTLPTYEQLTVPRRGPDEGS", "experiment": "KCNQ1 potentiation selectivity check – automated patch clamp, KCNQ1-CHO cells, selectivity assay for KCNQ2 activator project, dose response (AID 493044)", "conditions": "automated patch clamp current (IonWorks); series mostly up to 30 µM", "values": [{"molecule": "Cc1cc(C)c(NC(=O)C2CC3CCC2C3)c(C)c1", "note": "(centres undefined)", "outcome": "inactive"}, {"molecule": "Cc1cc(C)c(NC(=O)CC(C)(C)C)c(Cl)c1", "outcome": "inactive"}, {"molecule": "Cc1cccc(C)c1NC(=O)C1CC2CCC1C2", "note": "(centres undefined)", "outcome": "inactive"}, {"molecule": "CCCCC(=O)Nc1c(C)cc(C)cc1Cl", "outcome": "inactive"}]}]}
